PubChem BioAssay (NCI)
About 83,000 compounds went through this panel and 20% of them were active in at least one assay; those are over-represented in the sample as a whole.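 Cells were grown in 96-well plates and exposed to the test compound at a single concentration for 48 hours; results are reported as percent growth, with values below 10 considered active.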 A number with no mark means an inactive call. Calls of active or inactive are those of the source.

How the values were obtained:
Assay in all cases: NCI-60 one-dose screen, 48 h (100 = growth as untreated, 0 = no growth, -100 = all killed)
Settings in all cases: 10 µM unless noted
[1] = system: NCI-H23 lung
[2] = system: NCI-H226 lung
[3] = system: NCI-H322M lung
[4] = system: HOP-62 NSCLC
[5] = system: NCI-H460 lung
[6] = system: HOP-92 NSCLC
[7] = system: NCI-H522 lung
[8] = system: 786-0 renal
[9] = system: COLO 205 colon
[10] = system: DU-145 prostate
[11] = system: K-562 leukemia
[12] = system: MALME-3M melanoma
[13] = system: MDA-MB-231 breast
[14] = system: RXF 393 renal
[15] = system: SF-268 CNS
[16] = system: SF-295 CNS
[17] = system: SF-539 CNS
[18] = system: UACC-257 melanoma
[19] = system: M14 melanoma
[20] = system: A549/ATCC NSCLC

| SMILES | growth [1] | growth [2] | growth [3] | growth [4] | growth [5] | growth [6] | growth [7] | growth [8] | growth [9] | growth [10] | growth [11] | growth [12] | growth [13] | growth [14] | growth [15] | growth [16] | growth [17] | growth [18] | growth [19] | growth [20] |
| --- | --- | --- | --- | --- | --- | --- | --- | --- | --- | --- | --- | --- | --- | --- | --- | --- | --- | --- | --- | --- |
| CC[C@H](C)[C@H](NC(=O)[C@H]1CCCCN1C)C(=O)N(C)[C@H](C[C@@H](OC(C)=O)c1cccc(C(=O)N[C@@H](Cc2ccccc2)C[C@H](C)C(=O)O)n1)C(C)C | 24.3% | 19.7% | 45.2% | 1.64% (active) | 7.49% (active) | 37% | -12.8% (active) | 23.1% | -66.1% (active) | -16.1% (active) | 7.77% (active) | 64.1% | -0.17% (active) | 31.2% | 18% | 2.98% (active) | -10.7% (active) | 47.9% | 10% | – |
| CC1(C)N=C(N)N=C(N)N1c1ccc(CCCCc2ccc(Cl)c(S(=O)(=O)F)c2)c(Cl)c1 | 20.4% | 44.2% | 45.5% | 18.1% | 16.3% | -0.0536% (active) | -14.7% (active) | -20.2% (active) | 36.3% | 35.3% | 9.3% (active) | 17.4% | 52.6% | – | 18.7% | 18.7% | 14% | 18.3% | 20.7% | – |
| CC(C)=CCC/C(C)=C/C=N\N=C(/N)N[N+](=O)[O-] | 97.6% | 99.3% | 95.9% | 87.2% | 110% | 89.8% | 47.7% | 80.4% | 103% | 102% | 95.9% | 93.5% | – | 122% | 93% | 101% | 89.2% | 107% | 102% | – |
| CN(C)CC(C(=O)Cc1ccccc1)c1ccccc1 (centres undefined) | 83.6% | 125% | 102% | 106% | 102% | – | -81.3% (active) | 9.78% (active) | 5.72% (active) | -10.7% (active) | 47.2% | 37.5% | 106% | 6.5% (active) | 30.6% | 113% | 5.03% (active) | 5.79% (active) | 36% | 97.5% |
| Cc1ccccc1NC(=NCCCN1CC1)Nc1ccccc1C | 97.7% | 83.1% | 97.6% | 119% | 81.7% | – | 84.9% | 100% | 102% | 90.1% | 94% | 105% | 64.4% | 85.3% | 86.5% | 103% | 109% | 103% | 91.3% | 86.4% |
| N#CC1(C#N)C(c2ccc(N(CCCl)CCCl)cc2)OC23CCCCC2C1(C#N)C(=N)O3 (centres undefined) | 61.5% | 9.15% (active) | 94.2% | 89.2% | 30.1% | – | 80.2% | 88.6% | 104% | 56.4% | – | 96.9% | 95.3% | 73.9% | 69.6% | 108% | 85% | 87.9% | 93.9% | 97.3% |
| C=C1[C@@H](C)[C@H]2[C@H](Cc3ccccc3)NC(=O)[C@]23[C@@H](O)/C=C/[C@@](C)(O)C(=O)[C@@H](C)C/C=C/[C@H]3[C@@H]1O | 68.2% | 50.4% | 92.2% | 5.91% (active) | 69.3% | – | 28% | 20.1% | -17.8% (active) | 82.9% | 52% | 62.5% | 32.9% | – | 24.5% | 39.2% | 21.9% | – | 68.8% | 37.7% |
| [Cl][Hg][c]1cc(Br)cc(Br)c1 | 61.8% | 99.9% | 80% | 31.7% | 32.2% | – | -30.4% (active) | 26.3% | 91% | 79.3% | 6.31% (active) | 69.8% | 19.8% | -18.3% (active) | 25.6% | 80.2% | 38.9% | 58.5% | 46.1% | 68% |
| O=C1C=C2C(=CCOC2O)O1 (centres undefined) | 60.4% | 34.4% | 101% | 59.6% | 71.1% | – | -79.9% (active) | 47.1% | -87.3% (active) | 9.48% (active) | – | -28.5% (active) | 66% | -74.8% (active) | 3.53% (active) | 89% | -33.6% (active) | -22.1% (active) | -18.9% (active) | 71.6% |
| CC[C@H](NC(=O)[C@H]1CCCCN1C)C(=O)N(C)[C@H](C[C@@H](OC(C)=O)c1nc(C(=O)N[C@@H](Cc2ccccc2)C[C@H](C)C(=O)O)cs1)C(C)C | 23% | 65.7% | 46.6% | 25.4% | 2.71% (active) | – | -19.9% (active) | 10.8% | -54.5% (active) | 0.513% (active) | 6.94% (active) | 76% | 9.34% (active) | 43.2% | 30.2% | 0.548% (active) | -12.1% (active) | 52.9% | -10.4% (active) | 10.4% |
| CC[C@H](C)[C@H](NC(=O)N[C@@H](C)c1ccccc1)C(=O)N(C)[C@H](C[C@@H](OC(C)=O)c1nc(C(=O)N[C@@H](Cc2ccccc2)C[C@H](C)C(=O)OC)cs1)C(C)C | 27% | 30.7% | 51.2% | 22.7% | 3.57% (active) | – | -39.1% (active) | 10.9% | -46.8% (active) | -4.64% (active) | 14% | 44.9% | -6.65% (active) | -8.76% (active) | 22.2% | 5.49% (active) | -27.6% (active) | 75.3% | -12.2% (active) | 31.3% |
| COc1ccc(C2=CC(c3ccc(OC)c(OC)c3)c3c(c4ccccc4oc3=O)O2)cc1OC (centres undefined) | 63.4% | 89.5% | 35.8% | 49% | 9.23% (active) | – | -43.7% (active) | 25.7% | 9.01% (active) | 9.25% (active) | 1.17% (active) | 75.3% | 27.8% | 33.2% | 38.7% | -54.4% (active) | -17.8% (active) | 66.9% | 12.9% | 39.4% |
| Cc1c2cc(Cl)c3ccccc3c2c[n+]2ccccc12 | 47.8% | 43.5% | 31.3% | 12.3% | 55.7% | – | 17.1% | 16.1% | 56.1% | 78.3% | – | -16.2% (active) | 82.5% | – | -36.3% (active) | 18.3% | 26.3% | – | 47.5% | 40.5% |
| Fc1ccc(C2=CCNCC2)cc1 | 50.2% | 86.6% | 111% | 112% | 99.5% | – | 63.1% | 78.8% | 103% | 111% | 108% | 95.5% | 80.7% | 97.7% | 96.8% | 77.8% | 93.4% | -21.6% (active) | 98.9% | – |
| COC(=O)[C@@H](C)C[C@H](Cc1ccccc1)NC(=O)c1csc([C@@H](C[C@H](C(C)C)N(C)C(=O)[C@@H](NC(=O)[C@H]2CCCN2C)C2CC2)OC(C)=O)n1 | 23.5% | 24.1% | 50.9% | 12.2% | 3.65% (active) | – | -9.59% (active) | 15.6% | -63.1% (active) | 8.13% (active) | 4.01% (active) | 64.2% | 6.59% (active) | 81.3% | 15.9% | 0.995% (active) | -14.6% (active) | 56.9% | 5.11% (active) | 13.2% |
| CC1=C(CCCOC(=O)CN)C2=C(C)C3(CC3)[C@@](C)(O)C(=O)C2=C1 | 9.41% (active) | 90.5% | 97.1% | 71.5% | 15.3% | – | 66.2% | 78.8% | 49.6% | 17% | 90.2% | 114% | 95.2% | -16.4% (active) | 48.7% | 86.8% | 94% | 86% | 73.8% | 68.7% |
